In PubChem BioAssay (Tox21):
Records with an inconclusive call do not appear. Activity calls are given as the source filed them. Unless noted, calls come from the whole dose curve; as a rule, active = well fitted curve in the direction sought with a large enough effect in the repeat runs; inconclusive = weak or mixed curves; inactive = no such curve, though single readings can be large; an effect the other way counts as inactive or inconclusive.

Assays:
[1] = qHTS assay to identify small molecule antagonists of the androgen receptor (AR) signaling pathway using the MDA cell line in the presence of 0.5 nM R1881 - cell viability counter screen (AID 1259242); note: nearly all actives have a fitted effect of over 45% in size
Summary of the method: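 Concentration-response screen of compounds for toxicity in MDA-kb2 reporter cells: 16 hr at 37C with 0.5 nM R1881, endpoint live-cell protease fluorescence measured in the reporter wells.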

[2] = qHTS assay to identify small molecule phospholipidosis (PLD) inducers (AID 1259344; active = well fitted curve in the direction sought with a large enough effect; an effect the other way counts as inactive or inconclusive)
Summary of the method: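 Read-out is LipidTOX Red fluorescence (ex 595/em 615) imaged in HepG2 cells after 24 h compound exposure at 37 C, with Hoechst nuclear counterstain (ex 352/em 461) allowing per-cell normalisation.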

[3] = qHTS assay to identify small molecule HDAC inhibitors (AID 1259364);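 note: wild-type HCT-116 cells with endogenous class I/II HDAC activity; top concentration of the series differs between compounds; nearly all actives have a fitted effect of over 45% in size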
Summary of the method: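 Screening used wild-type human colon HCT-116 cells incubated overnight, dosed with compounds for 2 hours, and assayed with a homogeneous luminogenic HDAC I/II reagent for 30 minutes at room temperature.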

[4] = qHTS assay to identify small molecule agonists of the sonic hedgehog signaling (Shh) pathway - cell viability counter screen (AID 1259366); note: nearly all actives have a fitted effect of over 50% in size
Summary of the method: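 Stable Gli1-Luc NIH/3T3 clone, 2,000 cells/well. Compound exposure 24hr at 37C. Read-out: CellTiter-Fluor fluorescence.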

[5] = qHTS assay to identify small molecule agonists of the sonic hedgehog signaling (Shh) pathway (AID 1259368; calls by dose curve;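 note: NIH/3T3-derived 3T3Gli1-Luc cells carrying a stable Gli1-driven firefly luciferase reporter; series mostly up to about 92 µM; nearly all actives have a fitted effect of over 15% in size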)
Summary of the method: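 Hedgehog pathway agonism scored by increased firefly luciferase luminescence in 3T3Gli1-Luc cells treated 24 hr at 37 C; detection used a 30 min room-temperature reagent incubation.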

[6] = qHTS assay to identify small molecule antagonists of the sonic hedgehog signaling (Shh) pathway (AID 1259369; calls by dose curve; note: nearly all actives have a fitted effect of over 45% in size)
Summary of the method: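 NIH/3T3 stable Gli1-Luc clone, 2,000 cells/well, 4hr settle; cpd + conditioned medium 24hr; Luc reagent 30min RT; luminescence.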

[7] = qHTS assay to identify small molecule HDAC inhibitors - cell viability counter screen (AID 1259365); note: series mostly up to about 92 µM; nearly all actives have a fitted effect of over 50% in size
Summary of the method: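 Cytotoxicity was gauged in wild-type HCT-116 cells after a brief 2hr treatment with DMSO-dissolved compounds at 37C and 5% CO2, using CellTiter-Glo luminescence developed for 30min at room temperature.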

[8] = qHTS assay to identify small molecule antagonists of the sonic hedgehog signaling (Shh) pathway - cell viability counter screen (AID 1259367); note: nearly all actives have a fitted effect of over 55% in size
Summary of the method: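 Fluorescence read-out (CellTiter-Fluor, 1 hr at 37C) taken after 23 hr compound treatment of 3T3 Gli1-Luc cells stimulated with conditioned medium. Cells were seeded at 2,000 per well and pre-incubated 4 hr.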
% is set by controls: 0 for no effect and ±100 for the full control effect.

CN(C)[C@@H]1C(=O)C(C(=O)NCN2CCCC2)=C(O)[C@@]2(O)C(=O)C3=C(O)c4c(O)cccc4[C@@](C)(O)C3C[C@@H]12 (stereo partly specified)
inactive: outcome [1] | outcome [2] | Potency [3] | Potency [4] | outcome [5] | Potency [6]

CC(=O)Nc1ccc(OCC(O)CNC(C)C)cc1 (stereo unspecified)
inactive: outcome [1] | outcome [2] | Potency [3] | outcome [7] | Potency [4] | Potency [8] | outcome [5] | Potency [6]

CCCc1ncc(C[n+]2ccccc2C)c(N)n1
inactive: outcome [1] | outcome [2] | Potency [4] | Potency [8] | outcome [5] | Potency [6]

CCC(C)(CN(C)C)OC(=O)c1ccccc1 (stereo unspecified)
inactive: outcome [1] | outcome [2] | Potency [3] | outcome [7] | Potency [4] | Potency [8] | outcome [5] | Potency [6]

CCN[C@@H]1C[C@H](N)[C@@H](OC2OC(CN)=CCC2N)[C@H](O)[C@H]1O[C@H]1OC[C@](C)(O)[C@H](NC)[C@H]1O (stereo partly specified)
inactive: viability change, negative = cytotoxic [1] 0.329% [at 0.349 µM] | outcome [2] | activity change, negative = inhibition [3] 3.34% [at 0.349 µM] | viability change, negative = cytotoxic [4] -1.56% [at 0.349 µM] | viability change, negative = cytotoxic [8] 0.171% [at 0.349 µM] | activity change [5] 0.0974% [at 0.349 µM] | activity change, negative = inhibition [6] 2.07% [at 0.349 µM]

C[N+]12CCC(CC1)C(OC(=O)C(O)(c1ccccc1)c1ccccc1)C2 (stereo unspecified)
inactive: outcome [1] | outcome [2] | Potency [3] | outcome [7] | Potency [4] | Potency [8] | outcome [5] | Potency [6]

Cc1c(N)c(=O)n(-c2ccccc2)n1C
inactive: outcome [1] | outcome [2] | outcome [7] | Potency [4] | Potency [8] | outcome [5] | Potency [6]

CC(C(=O)O)c1cccc(Oc2ccccc2)c1 (stereo unspecified)
inactive: outcome [1] | outcome [2] | Potency [3] | outcome [7] | Potency [4] | Potency [8] | outcome [5] | Potency [6]

NCCCC(N)(C(=O)O)C(F)F (stereo unspecified)
inactive: outcome [1] | outcome [2] | Potency [3] | outcome [7] | Potency [4] | Potency [8] | outcome [5] | Potency [6]

Nc1ccn([C@@H]2O[C@H](CO)[C@@H](O)C2O)c(=O)n1 (stereo partly specified)
inactive: outcome [1] | outcome [2] | Potency [3] | Potency [4] | Potency [8] | outcome [5] | Potency [6]

COc1cc(-c2ccc(=O)[nH]n2)ccc1OC(F)F
inactive: outcome [1] | outcome [2] | Potency [3] | outcome [7] | Potency [4] | Potency [8] | outcome [5] | Potency [6]

O=Cc1cccc(Br)c1
inactive: outcome [1] | Potency [3] | outcome [7] | Potency [4] | Potency [8] | outcome [5] | Potency [6]

CC[N+](C)(CC)CCOC(=O)C1c2ccccc2Oc2ccccc21
inactive: outcome [1] | outcome [2] | Potency [3] | Potency [4] | outcome [5] | Potency [6]

COc1cccc(OC)c1C(=O)N[C@@H]1C(=O)N2[C@@H]1SC(C)(C)[C@@H]2C(=O)O
inactive: outcome [1] | outcome [2] | outcome [7] | Potency [4] | Potency [8] | outcome [5] | Potency [6]

C[C@@H]1CCC[C@H](C)N1
inactive: outcome [1] | outcome [2] | Potency [3] | Potency [4] | Potency [8] | outcome [5] | Potency [6]

NC(N)=NCCN1CCCCCCC1
inactive: viability change, negative = cytotoxic [1] 1.84% [at 0.349 µM] | outcome [2] | activity change, negative = inhibition [3] -1.37% [at 0.349 µM] | activity change, negative = cytotoxicity [7] -1.69% [at 0.349 µM] | viability change, negative = cytotoxic [4] -1.53% [at 0.349 µM] | viability change, negative = cytotoxic [8] 3.04% [at 0.349 µM] | activity change [5] -0.0353% [at 0.349 µM] | activity change, negative = inhibition [6] 18.5% [at 0.349 µM]
